Drawing on publication PMC7862700, “An all-to-all approach to the identification of sequence-specific readers for epigenetic DNA modifications on cytosine”, this text covers binding signal for one sequence.

Holding throughout (test): DAPPL (digital affinity profiling via proximity ligation, sequencing); 10 mM Tris-HCl pH 7.5, 50 mM NaCl, 1 mM DTT, 4% glycerol, room temperature, 30 min; GST-TFs on glutathione beads, 16-mer random dsDNA library, 0.1% formaldehyde crosslink after washing; high values mean tight binding
The target in experiment [1] is T1, FEV (Homo sapiens, UniProt Q99581 1-238).
T1 sequence: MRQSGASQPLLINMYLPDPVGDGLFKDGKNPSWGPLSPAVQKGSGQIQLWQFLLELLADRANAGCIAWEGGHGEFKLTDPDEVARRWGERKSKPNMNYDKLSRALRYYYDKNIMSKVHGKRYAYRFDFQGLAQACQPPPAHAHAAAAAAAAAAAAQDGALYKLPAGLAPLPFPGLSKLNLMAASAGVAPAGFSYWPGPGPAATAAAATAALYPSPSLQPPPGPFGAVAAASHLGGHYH
The settings on record: protein: recombinant; tags: N-terminal GST; dsDNA, one strand shown. The method, boiled down: (§1)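 Binding signal is defined as a hexamer's read frequency for one factor over its frequency for the tag-only sample. To obtain reads, GST-fused human transcription factors were expressed in yeast, captured on glutathione beads, barcoded with DNA and pooled with that sample. Pools met 200 nmole of a 16-mer random double-stranded DNA library in Tris/NaCl/DTT/glycerol buffer for 30 min at room temperature before washing, 0.1% formaldehyde crosslinking, proximity ligation (BsaI/T4 ligase, 1 h, 37 °C), PCR and Illumina NextSeq500 sequencing.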

In experiment [2] the target is ETV5 (Homo sapiens, UniProt P41161 1-510). The settings on record: protein: recombinant; tags: N-terminal GST; dsDNA, one strand shown. The method, boiled down: as §1
The target of experiment [3] is HSF1 (Homo sapiens, UniProt Q00613 1-529). Conditions: protein: recombinant; tags: N-terminal GST; chain copies: 3; dsDNA, one strand shown. Summed up: as §1
In experiment [4] the target is T2, SPIC (Homo sapiens, UniProt Q8N5J4 1-248).
T2 sequence: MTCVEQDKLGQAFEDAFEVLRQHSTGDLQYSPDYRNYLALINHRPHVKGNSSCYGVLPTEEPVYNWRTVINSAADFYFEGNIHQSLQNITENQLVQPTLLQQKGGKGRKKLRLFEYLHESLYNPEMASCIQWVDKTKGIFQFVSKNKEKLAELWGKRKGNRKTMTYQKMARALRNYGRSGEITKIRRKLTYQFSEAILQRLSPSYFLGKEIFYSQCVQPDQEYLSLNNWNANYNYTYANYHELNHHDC
The settings on record: protein: recombinant; tags: N-terminal GST; dsDNA, one strand shown. The method, boiled down:
as §1

The target of experiment [5] is ELF4 (Homo sapiens, UniProt Q99607 1-663). The settings on record: protein: recombinant; tags: N-terminal GST; dsDNA, one strand shown. Summed up: as §1
Experiment [6] has as its target T3, ELK4 (Homo sapiens, UniProt P28324-2 1-405).
T3 sequence: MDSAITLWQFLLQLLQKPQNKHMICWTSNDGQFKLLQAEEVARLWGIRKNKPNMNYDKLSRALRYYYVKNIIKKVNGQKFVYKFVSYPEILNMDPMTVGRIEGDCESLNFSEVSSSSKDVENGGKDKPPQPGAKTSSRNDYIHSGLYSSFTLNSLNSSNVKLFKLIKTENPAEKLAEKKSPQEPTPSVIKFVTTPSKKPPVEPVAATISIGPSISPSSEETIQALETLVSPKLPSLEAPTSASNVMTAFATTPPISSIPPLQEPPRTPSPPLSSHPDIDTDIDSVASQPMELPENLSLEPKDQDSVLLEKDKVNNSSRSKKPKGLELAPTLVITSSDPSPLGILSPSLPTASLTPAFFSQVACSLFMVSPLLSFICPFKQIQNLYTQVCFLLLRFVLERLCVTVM
Conditions: protein: recombinant; tags: N-terminal GST; dsDNA, one strand shown. The method, boiled down: as §1

Experiment [7] concerns the target T4, ETV2 (Homo sapiens, UniProt O00321 1-342).
T4 sequence: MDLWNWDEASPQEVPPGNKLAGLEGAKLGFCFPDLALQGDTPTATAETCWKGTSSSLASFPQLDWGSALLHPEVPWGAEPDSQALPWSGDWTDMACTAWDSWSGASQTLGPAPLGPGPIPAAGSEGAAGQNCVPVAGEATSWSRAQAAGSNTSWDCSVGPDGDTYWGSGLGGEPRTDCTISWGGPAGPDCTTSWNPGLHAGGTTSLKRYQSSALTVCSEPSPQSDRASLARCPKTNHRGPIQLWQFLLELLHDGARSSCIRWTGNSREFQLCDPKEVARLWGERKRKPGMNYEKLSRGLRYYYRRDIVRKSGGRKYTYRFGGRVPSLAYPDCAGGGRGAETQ
Conditions: protein: recombinant; tags: N-terminal GST; dsDNA, one strand shown. The method, boiled down:
as §1

The target in experiment [8] is T5, ELF3 (Homo sapiens, UniProt P78545 1-371).
T5 sequence: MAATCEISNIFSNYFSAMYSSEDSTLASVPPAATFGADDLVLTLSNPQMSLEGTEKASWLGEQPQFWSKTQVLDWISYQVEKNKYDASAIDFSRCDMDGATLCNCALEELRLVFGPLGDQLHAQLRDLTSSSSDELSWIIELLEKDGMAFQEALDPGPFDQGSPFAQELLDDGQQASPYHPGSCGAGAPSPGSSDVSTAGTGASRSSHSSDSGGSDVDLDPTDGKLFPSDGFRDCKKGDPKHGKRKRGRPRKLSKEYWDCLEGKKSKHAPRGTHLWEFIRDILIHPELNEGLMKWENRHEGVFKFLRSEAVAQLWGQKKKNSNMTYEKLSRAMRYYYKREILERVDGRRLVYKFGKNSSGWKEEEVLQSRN
Conditions: protein: recombinant; tags: N-terminal GST; dsDNA, one strand shown. Summed up: as §1

In experiment [9] the target is CRX (Homo sapiens, UniProt O43186 1-299). Conditions: protein: recombinant; tags: N-terminal GST; dsDNA, one strand shown. Summed up: as §1
The target in experiment [10] is ETV1 (Homo sapiens, UniProt P50549 1-477). The settings on record: protein: recombinant; tags: N-terminal GST; dsDNA, one strand shown. Summed up: as §1
Experiment [11] addresses T6, ERF (Homo sapiens, UniProt P50548 1-548).
T6 sequence: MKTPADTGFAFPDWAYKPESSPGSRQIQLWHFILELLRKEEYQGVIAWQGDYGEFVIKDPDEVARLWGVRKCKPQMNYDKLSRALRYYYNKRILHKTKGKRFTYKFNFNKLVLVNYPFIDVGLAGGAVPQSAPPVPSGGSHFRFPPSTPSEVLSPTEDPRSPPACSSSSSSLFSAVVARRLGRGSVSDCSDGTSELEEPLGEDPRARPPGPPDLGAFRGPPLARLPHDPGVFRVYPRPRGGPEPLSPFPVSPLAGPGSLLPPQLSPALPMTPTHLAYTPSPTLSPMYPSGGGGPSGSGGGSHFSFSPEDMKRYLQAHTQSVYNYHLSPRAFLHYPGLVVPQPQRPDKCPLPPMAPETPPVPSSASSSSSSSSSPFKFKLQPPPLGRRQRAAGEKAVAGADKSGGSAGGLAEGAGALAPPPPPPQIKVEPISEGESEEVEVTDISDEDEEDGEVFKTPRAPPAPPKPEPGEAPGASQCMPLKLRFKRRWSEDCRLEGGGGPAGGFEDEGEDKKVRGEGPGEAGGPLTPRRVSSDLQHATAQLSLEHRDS
The settings on record: protein: recombinant; tags: N-terminal GST; dsDNA, one strand shown. Summed up: as §1

The target of experiment [12] is T7, ETV3L (Homo sapiens, UniProt Q6ZN32 1-361).
T7 sequence: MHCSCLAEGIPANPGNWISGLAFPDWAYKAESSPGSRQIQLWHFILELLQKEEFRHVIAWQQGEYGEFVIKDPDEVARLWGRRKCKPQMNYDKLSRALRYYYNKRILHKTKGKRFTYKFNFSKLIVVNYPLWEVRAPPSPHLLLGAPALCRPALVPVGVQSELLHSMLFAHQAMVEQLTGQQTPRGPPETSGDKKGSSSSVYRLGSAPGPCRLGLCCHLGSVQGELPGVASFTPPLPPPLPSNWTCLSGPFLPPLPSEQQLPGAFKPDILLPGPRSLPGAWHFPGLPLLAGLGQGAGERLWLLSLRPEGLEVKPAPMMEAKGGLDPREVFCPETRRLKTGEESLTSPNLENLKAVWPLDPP
Conditions: protein: recombinant; tags: N-terminal GST; dsDNA, one strand shown. The method, boiled down:
as §1

Experiment [13] has as its target T8, ETS2 (Homo sapiens, UniProt P15036 1-469).
T8 sequence: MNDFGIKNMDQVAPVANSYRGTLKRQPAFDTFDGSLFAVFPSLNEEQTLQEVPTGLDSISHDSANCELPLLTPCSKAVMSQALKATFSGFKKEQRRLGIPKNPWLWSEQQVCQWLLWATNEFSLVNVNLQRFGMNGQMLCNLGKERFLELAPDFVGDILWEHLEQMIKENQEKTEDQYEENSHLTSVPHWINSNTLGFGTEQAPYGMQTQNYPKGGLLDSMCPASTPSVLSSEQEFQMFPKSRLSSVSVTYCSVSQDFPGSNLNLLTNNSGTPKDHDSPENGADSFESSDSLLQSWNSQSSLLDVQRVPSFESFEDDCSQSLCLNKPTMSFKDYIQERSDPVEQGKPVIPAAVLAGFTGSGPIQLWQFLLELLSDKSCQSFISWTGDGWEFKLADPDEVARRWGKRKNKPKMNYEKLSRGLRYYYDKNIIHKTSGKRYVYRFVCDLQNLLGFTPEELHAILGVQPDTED
Conditions: protein: recombinant; tags: N-terminal GST; dsDNA, one strand shown. Summed up:
as §1

Experiment [14] concerns the target T9, SPDEF (Homo sapiens, UniProt O95238 1-335).
T9 sequence: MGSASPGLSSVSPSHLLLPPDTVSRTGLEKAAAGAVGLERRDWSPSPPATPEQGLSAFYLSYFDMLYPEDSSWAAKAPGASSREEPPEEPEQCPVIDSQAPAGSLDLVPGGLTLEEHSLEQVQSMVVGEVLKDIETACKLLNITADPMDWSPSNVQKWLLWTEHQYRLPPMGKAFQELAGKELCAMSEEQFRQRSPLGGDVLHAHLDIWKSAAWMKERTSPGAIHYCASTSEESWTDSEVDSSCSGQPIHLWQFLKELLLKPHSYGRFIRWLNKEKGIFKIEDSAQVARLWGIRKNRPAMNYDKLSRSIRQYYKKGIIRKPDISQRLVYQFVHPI
The settings on record: protein: recombinant; tags: N-terminal GST; dsDNA, one strand shown. Summed up: as §1

Experiment [15] concerns the target T10, ETV7 (Homo sapiens, UniProt Q9Y603 1-341).
T10 sequence: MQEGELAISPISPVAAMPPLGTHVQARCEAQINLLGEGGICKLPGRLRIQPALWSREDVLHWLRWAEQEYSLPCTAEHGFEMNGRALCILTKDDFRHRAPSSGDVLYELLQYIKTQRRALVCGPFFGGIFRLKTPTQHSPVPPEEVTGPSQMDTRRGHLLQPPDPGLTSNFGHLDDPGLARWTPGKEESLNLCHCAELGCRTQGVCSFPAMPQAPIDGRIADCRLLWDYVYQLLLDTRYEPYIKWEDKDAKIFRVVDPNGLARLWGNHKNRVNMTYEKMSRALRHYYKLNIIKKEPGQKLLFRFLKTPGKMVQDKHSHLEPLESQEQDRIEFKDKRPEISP
Conditions: protein: recombinant; tags: N-terminal GST; dsDNA, one strand shown. Summed up: as §1

Experiment [16] has as its target T11, ELF5 (Homo sapiens, UniProt Q9UKW6-2 1-255).
T11 sequence: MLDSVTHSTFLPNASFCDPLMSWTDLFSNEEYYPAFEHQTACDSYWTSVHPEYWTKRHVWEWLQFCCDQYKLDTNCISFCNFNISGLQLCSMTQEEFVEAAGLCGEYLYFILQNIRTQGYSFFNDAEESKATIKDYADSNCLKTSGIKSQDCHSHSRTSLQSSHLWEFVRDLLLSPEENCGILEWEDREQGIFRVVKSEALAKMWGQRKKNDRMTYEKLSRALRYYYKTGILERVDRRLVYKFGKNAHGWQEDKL
Conditions: protein: recombinant; tags: N-terminal GST; dsDNA, one strand shown. The method, boiled down:
as §1

Experiment [17] deals with T12, ETV3 (Homo sapiens, UniProt P41162-2 1-143).
T12 sequence: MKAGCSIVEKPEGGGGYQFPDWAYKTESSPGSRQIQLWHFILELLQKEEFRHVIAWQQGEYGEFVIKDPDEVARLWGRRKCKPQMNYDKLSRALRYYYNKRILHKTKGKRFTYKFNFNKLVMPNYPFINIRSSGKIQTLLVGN
The settings on record: protein: recombinant; tags: N-terminal GST; dsDNA, one strand shown. The method, boiled down:
as §1

For experiment [18], the target named is ETV6 (Homo sapiens, UniProt P41212 1-452). The settings on record: protein: recombinant; tags: N-terminal GST; dsDNA, one strand shown. The method, boiled down:
as §1

Sequence of ETV5 (P41161 whole entry): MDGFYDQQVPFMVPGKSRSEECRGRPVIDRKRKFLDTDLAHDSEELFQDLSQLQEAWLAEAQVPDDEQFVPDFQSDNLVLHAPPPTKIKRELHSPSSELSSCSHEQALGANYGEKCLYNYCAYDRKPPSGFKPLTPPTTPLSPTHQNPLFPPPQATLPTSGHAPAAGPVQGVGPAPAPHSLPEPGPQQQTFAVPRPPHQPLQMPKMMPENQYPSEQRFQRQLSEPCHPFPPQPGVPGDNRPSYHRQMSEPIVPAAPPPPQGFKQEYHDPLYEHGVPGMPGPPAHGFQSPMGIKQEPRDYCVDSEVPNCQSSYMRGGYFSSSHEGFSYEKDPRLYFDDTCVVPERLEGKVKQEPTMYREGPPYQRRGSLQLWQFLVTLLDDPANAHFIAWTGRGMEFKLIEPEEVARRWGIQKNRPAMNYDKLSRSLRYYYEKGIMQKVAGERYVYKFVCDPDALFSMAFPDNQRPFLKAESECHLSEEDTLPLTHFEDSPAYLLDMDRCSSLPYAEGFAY
Sequence of ETV6 (P41212 whole entry): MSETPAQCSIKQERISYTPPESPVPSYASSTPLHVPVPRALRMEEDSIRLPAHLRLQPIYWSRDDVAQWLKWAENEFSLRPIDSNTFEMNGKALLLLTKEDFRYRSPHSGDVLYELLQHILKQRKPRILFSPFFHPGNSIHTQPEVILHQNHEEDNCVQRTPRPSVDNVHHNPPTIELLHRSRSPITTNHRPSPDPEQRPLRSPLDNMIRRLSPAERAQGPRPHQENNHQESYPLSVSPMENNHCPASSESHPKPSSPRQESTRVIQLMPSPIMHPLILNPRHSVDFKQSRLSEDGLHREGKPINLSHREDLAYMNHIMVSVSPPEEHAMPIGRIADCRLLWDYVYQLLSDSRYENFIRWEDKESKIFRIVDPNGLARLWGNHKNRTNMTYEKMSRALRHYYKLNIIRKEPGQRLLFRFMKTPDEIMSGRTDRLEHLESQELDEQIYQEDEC
Sequence of ETV1 (P50549 whole entry): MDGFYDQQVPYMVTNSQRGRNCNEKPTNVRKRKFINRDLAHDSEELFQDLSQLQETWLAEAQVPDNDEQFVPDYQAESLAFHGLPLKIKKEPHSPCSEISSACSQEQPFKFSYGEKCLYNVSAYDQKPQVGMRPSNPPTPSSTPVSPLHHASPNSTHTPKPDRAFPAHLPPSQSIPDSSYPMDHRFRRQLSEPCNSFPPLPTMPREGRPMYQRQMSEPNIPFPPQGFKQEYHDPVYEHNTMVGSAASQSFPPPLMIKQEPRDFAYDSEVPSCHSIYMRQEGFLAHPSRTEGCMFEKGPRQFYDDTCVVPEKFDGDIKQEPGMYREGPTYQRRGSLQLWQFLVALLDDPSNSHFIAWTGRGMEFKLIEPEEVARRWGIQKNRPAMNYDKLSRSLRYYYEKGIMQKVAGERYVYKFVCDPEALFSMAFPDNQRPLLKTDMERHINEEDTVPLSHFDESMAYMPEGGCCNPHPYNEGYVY
Sequence of CRX (O43186 whole entry): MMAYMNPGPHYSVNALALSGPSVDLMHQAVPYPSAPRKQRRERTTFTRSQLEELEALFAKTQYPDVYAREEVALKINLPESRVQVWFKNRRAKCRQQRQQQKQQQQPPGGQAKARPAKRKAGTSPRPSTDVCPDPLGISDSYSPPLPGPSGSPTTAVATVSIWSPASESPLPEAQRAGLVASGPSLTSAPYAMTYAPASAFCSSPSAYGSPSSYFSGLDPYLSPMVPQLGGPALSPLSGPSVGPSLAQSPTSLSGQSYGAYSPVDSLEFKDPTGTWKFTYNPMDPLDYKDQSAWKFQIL
Sequence of HSF1 (Q00613 whole entry): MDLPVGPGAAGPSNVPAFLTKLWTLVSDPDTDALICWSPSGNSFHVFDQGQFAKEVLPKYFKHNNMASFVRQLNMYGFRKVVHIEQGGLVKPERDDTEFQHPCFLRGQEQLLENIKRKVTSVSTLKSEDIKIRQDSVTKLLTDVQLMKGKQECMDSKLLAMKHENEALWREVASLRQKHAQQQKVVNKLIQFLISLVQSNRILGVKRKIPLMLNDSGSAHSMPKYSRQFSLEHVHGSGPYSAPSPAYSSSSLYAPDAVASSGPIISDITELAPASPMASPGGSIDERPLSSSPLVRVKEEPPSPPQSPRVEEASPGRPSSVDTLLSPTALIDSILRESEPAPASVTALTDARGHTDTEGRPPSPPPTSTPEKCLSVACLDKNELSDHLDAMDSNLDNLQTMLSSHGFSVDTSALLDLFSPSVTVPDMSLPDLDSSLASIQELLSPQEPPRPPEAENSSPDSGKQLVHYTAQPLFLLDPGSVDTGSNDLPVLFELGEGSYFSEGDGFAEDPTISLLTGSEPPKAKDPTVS
Sequence of ELF4 (Q99607 whole entry): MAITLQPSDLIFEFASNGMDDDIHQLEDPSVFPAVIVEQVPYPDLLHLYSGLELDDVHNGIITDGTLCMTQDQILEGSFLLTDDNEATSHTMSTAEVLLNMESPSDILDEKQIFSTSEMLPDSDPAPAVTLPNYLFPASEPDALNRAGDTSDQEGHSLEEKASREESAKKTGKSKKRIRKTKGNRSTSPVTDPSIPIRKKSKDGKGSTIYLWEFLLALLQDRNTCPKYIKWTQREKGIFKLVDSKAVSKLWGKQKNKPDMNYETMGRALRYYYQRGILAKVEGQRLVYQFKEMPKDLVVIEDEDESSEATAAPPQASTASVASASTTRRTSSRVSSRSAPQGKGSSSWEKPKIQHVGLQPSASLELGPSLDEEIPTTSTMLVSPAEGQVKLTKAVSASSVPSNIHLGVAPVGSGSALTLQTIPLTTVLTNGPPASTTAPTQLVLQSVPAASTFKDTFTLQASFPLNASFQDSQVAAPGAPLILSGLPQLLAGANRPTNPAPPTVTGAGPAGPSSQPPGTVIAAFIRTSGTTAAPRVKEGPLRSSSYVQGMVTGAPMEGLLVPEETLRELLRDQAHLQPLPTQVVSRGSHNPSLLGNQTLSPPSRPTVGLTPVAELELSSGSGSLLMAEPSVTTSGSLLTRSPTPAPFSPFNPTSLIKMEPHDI

On to TCCGAC, for which the binding signal in [1] is 1.68 fold enrichment (6-mer frequency, TF over GST control); in [2], 1.44 fold enrichment (6-mer frequency, TF over GST control); in experiment [3] it was 1.23 fold enrichment (6-mer frequency, TF over GST control); in experiment [4], 1.59 fold enrichment (6-mer frequency, TF over GST control); in experiment [5] it was 1.44 fold enrichment (6-mer frequency, TF over GST control); in experiment [6], 1.43 fold enrichment (6-mer frequency, TF over GST control). In addition, the binding signal in experiment [7] was 1.35 fold enrichment (6-mer frequency, TF over GST control); in experiment [8], 1.47 fold enrichment (6-mer frequency, TF over GST control); in experiment [9], 1.25 fold enrichment (6-mer frequency, TF over GST control); in experiment [10] it was 1.55 fold enrichment (6-mer frequency, TF over GST control); in [11], 1.57 fold enrichment (6-mer frequency, TF over GST control); in experiment [12], 1.47 fold enrichment (6-mer frequency, TF over GST control). In addition, the binding signal was 1.48 fold enrichment (6-mer frequency, TF over GST control) in experiment [13]; 1.43 fold enrichment (6-mer frequency, TF over GST control) in experiment [14]; 1.43 fold enrichment (6-mer frequency, TF over GST control) in [15]; 1.61 fold enrichment (6-mer frequency, TF over GST control) in [16]; 1.43 fold enrichment (6-mer frequency, TF over GST control) in experiment [17]; 1.55 fold enrichment (6-mer frequency, TF over GST control) in [18].
